SMILES strings stand for the structures. Compounds without any hit were thinned out: in the full panel of roughly 83,000, 20% have a hit.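 Treatment: one concentration, 48 hours, 96-well format. Scoring: percent growth, with anything below 10 considered active.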 Values without a mark were called inactive. The source made the active and inactive calls.

The subject of this test is EKVX NSCLC. The test is described as follows: NCI-60 one-dose screen, 48 h (100 = growth as untreated, 0 = no growth, -100 = all killed). To be noted: 10 µM unless noted. As to the method: Growth inhibition of the EKVX human Non-Small Cell Lung tumor cell line is measured as a screen for anti-cancer activity. Cells are grown in 96 well plates and exposed to the test compound for 48 hours. Compounds are tested at a single concentration, which is 10^-5 M for most compounds. The reported endpoint is percent growth (GI% or GIPRCNT), where numbers from 0 - 100% represent growth inhibition, and numbers from -100% - 0 represent cell death. For example, a value of 40 represents 60% growth inhibition. A value of 0 means no net growth occurred over the course of the experiment. A value of -40 indicates 40% of cells at the beginning of the experiment died by the end of the experiment. A value of -100 means all cells are dead at the end of the experiment.
NCI-60 Human Tumor Cell Lines Screen was performed using the standard one-dose NCI protocol, which is described in more detail at https://dtp.cancer.gov/discovery_development/nci-60/default.htm.
Compounds with GIPRCNT values below 10 were considered active. Activity score was based on GIPRCNT using the following formula: […]
Score is 0 for GIPRCNT values of 100 or above, 50 for GIPRCNT values of 0, and 100 for GIPRCNT values of -100.
For `CN(C(=O)NCc1cccc(F)c1Cl)[C@H](COC(=O)Nc1cc2ccccc2cn1)CC(O)CO` (stereo not given in full), the growth was 77.4%. To `Nc1nc(-c2cccc3ccccc23)cc2ccccc12` belongs 46%; to `O=C(Cc1ccc(F)c(Cl)c1)Nc1cc(C2(C(F)(F)F)CC2)nn1CC1CCCCC1`, 3.93% (active). On to `CCOC(=O)CC1C(COC(=O)NC)OC(n2cnc3c(NC(=O)Nc4ccccc4)ncnc32)C1O[Si](C)(C)C(C)(C)C` (stereo not given), for which the growth is 67.5%.

Regarding `Cc1nc2ccccc2n1-c1ncnc2c1CC(C)c1ccccc1N2C` (stereo not given), the growth is 92.7%. As for `CCOC(=O)c1cn2ncnc(Oc3ccc(NC(=O)NCCN(C)C)c(Cl)c3)c2c1C`, the growth was 79.3%.

For `O=C(/C=C/c1cccc2ccccc12)c1ccc(NC(=O)c2ccccc2CN2C(=O)c3ccccc3C2=O)cc1`, the growth was 81.4%. To `CCCCOc1ccc(/C=N/NC(N)=S)cc1` belongs 85.9%; to `COc1ccc(S(=O)(=O)n2cc(C3OC(c4cc(OC)c(OC)c(OC)c4)=NN3C(C)=O)c3ccccc32)cc1OC` (stereo not given), 78.9%. In the case of `Cc1cccc2c1S/C(=C/c1ccc([N+](=O)[O-])cc1)C2=O` it was 103%; in that of `Cc1ccc(C2CC(c3ccc(Nc4ccnc5cc(Cl)ccc45)cc3)=NN2C=O)cc1` (stereo not given), 50.1%; in that of `O=C(CCOCCNC(=O)COc1ccc2c(c1)OCC(c1ccc(F)cc1)C2=O)NCCCC(O)(P(=O)(O)O)P(=O)(O)O` (stereo not given), 94.5%. With `CNc1ccc(Nc2cccc(C)c2)c2c1C(=O)c1ccccc1C2=O`, the growth is 164%. As to `OC(c1ccccc1)C(NC(Cc1ccccc1)c1ccccc1)c1ccccc1` (stereo not given), the growth is 92%. To `COc1ccc(C(=O)C(C)C)c2ccccc12` belongs 94.7%; to `CC1(C)C2CC1C1(/C=N/NC(N)=S)C(C2)C(C#N)(C#N)C1(C#N)C#N` (stereo not given), 93.8%; to `COc1ccc(C(=O)COC(=O)[C@H](C[Se][Se]C[C@H](NC(=O)c2ccc(Br)cc2F)C(=O)OCC(=O)c2ccc(OC)cc2)NC(=O)c2ccc(Br)cc2F)cc1`, -69.4% (active). In the case of `Fc1cc2c(cc1Cl)N(c1ncnc3ccc(-c4cnc5cnccn45)cc13)CC2` it was 63.4%. In the case of `O=C(COc1ccc(/C=C2\Cc3ccc(Cl)cc3C2=O)cc1)Nc1nc2ccccc2s1` it was 117%; in that of `FC(F)(F)c1cc(Nc2ccc3c(OCCCN4CCOCC4)cccc3n2)ccc1Cl`, 48.8%; in that of `CCCCCCN1C(=O)/C(=c2\sc3n(c2=O)C2C(NN=3)N(CC)C(=O)N2CC)c2ccccc21` (stereo not given), 65%. Consider `COc1ccc2sc3c(NCCCN(C)C)nc4ccccc4c3c(=O)c2c1`, for which the growth was 70%. For the molecule `CCCCNC(=O)Oc1ccc(/C(=C(\C)c2ccc(Cl)cc2)c2ccc(OCCN(CC)CC)cc2)cc1`, the growth is 75%. With `BrCCCc1n(Cc2ccc3ccccc3c2)c2ccccc2[n+]1Cc1ccc2ccccc2c1`, the growth was -10.7% (active).

For `O=C1COCCN1c1ccc(NCc2cn(C(=O)c3ccc(Cl)cc3)c3ccccc23)cc1`, the growth is 83.9%. On to `COc1ccc(C2=Nn3c(nnc3-c3cc(Cl)cc(Cl)c3Cl)SC2)cc1`, for which the growth was 41.3%. As to `O=C1NC(=O)C(c2ccccc2)(c2ccccc2)N1Cc1cn(-c2c3ccccc3nc3ccccc23)nn1`, the growth is 80.4%. In the case of `O=c1c2cc(F)cc(Cl)c2sc2c(NCCCNCCO)nc3ccccc3c12`, the growth is 88.2%.

`COc1ccc(C2CC(c3ccc(Nc4ccnc5cc(Cl)ccc45)cc3)=NN2C=O)cc1` (stereo not given): the growth was 68.2%.

As for `O=C1NC(=O)C(Cn2cnc3ccccc32)N1` (stereo not given), the growth is 100%. As for `C/C(=C(/c1ccccc1)c1ccc(N2C(=O)c3cccc4c(N5CCN(C)CC5)ccc(c34)C2=O)cc1)c1ccccc1`, the growth is 62.4%. In the case of `Fc1cc(-c2nnc3sc(-c4ccc(Cl)cc4Cl)nn23)c(Cl)cc1Cl`, the growth is 73.3%. In the case of `O=C(N/N=C/[C@H](O)[C@@H](O)[C@@H](O)[C@H](O)CO)c1ccc(NC(=O)c2cccnc2)cc1` it was 107%. To `Cc1ccc2c(-c3cc(-c4ccccc4)nc(N)c3C#N)cc(=O)oc2c1` belongs 113%; to `CCCCn1c(-c2ccc(-c3nc(-c4ccc(Cl)cc4)no3)cc2)nc(-c2ccccc2)c1-c1ccccc1`, -93.7% (active); to `CN1C(=C2C(=O)OC(C)(C)OC2=O)CCC1C(=O)NCc1ccc(Cl)cc1Cl` (stereo not given), 97.5%. Regarding `Cc1cccc2c3c(sc12)C(c1ccc(Cl)cc1)C(C#N)=C(/N=C/c1ccc(Cl)cc1)O3` (stereo not given), the growth is 46.5%. On to `COc1ccc(-c2c(C(=O)NS(C)(=O)=O)n(Cc3cccc(C(F)(F)F)c3)c3ccccc23)cc1`, for which the growth is 91%.

In the case of `CCOC(=O)c1c(C)oc2ncnc(N3CCN(C(=O)COc4ccc(C(C)(C)C)cc4)CC3)c12`, the growth was 74%. With `CC(C)n1cnc2c(Nc3cccc(Cl)c3)nc(N[C@H]3CCCC[C@@H]3N)nc21`, the growth was 54.1%.
